GPR151 activ: human GPR151 activation; activation, % at 11.2 µM; Q8TDV0; 650,000 compounds, 1% hits; PathHunter beta-arrestin GPR151 cells, luminescence; in the data active means activation above about 4.9%;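 further: 0% = median of compound wells and 100% = cells with positive control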
FBW7 activator: activators of human E3 ligase FBW7; Q969H0; AlphaScreen FBW7–phospho-cyclin E peptide binding, activator screen; normalized activity (activation), % at 26.1 µM; 650,000 compounds, 0.13% hits; in the data active means normalized activity above about 1.9%;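 further: purified mutant Fbw7 with reduced substrate affinity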
TEAD-YAP inh: TEAD-YAP interaction inhibition; 640,000 compounds, 1.4% hits; HEK-TIYL cells, TEAD-Gal4/YAP UAS-luciferase luminescence; inhibition, % at 9.12 µM; in the data active means inhibition above about 32%;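 further: 0% = median of test compound wells and 100% = reference inhibitor wells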
MITF primary: inhibitors of human MITF; O75030; AlphaScreen MITF homodimerization, bead proximity signal; inhibition, % at 2.6 µM; 650,000 compounds, 0.91% hits; AID 1259374; in the data active means inhibition above about 50%;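 further: 0% = vehicle wells with protein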
Target sequence (O75030 whole entry, looked up): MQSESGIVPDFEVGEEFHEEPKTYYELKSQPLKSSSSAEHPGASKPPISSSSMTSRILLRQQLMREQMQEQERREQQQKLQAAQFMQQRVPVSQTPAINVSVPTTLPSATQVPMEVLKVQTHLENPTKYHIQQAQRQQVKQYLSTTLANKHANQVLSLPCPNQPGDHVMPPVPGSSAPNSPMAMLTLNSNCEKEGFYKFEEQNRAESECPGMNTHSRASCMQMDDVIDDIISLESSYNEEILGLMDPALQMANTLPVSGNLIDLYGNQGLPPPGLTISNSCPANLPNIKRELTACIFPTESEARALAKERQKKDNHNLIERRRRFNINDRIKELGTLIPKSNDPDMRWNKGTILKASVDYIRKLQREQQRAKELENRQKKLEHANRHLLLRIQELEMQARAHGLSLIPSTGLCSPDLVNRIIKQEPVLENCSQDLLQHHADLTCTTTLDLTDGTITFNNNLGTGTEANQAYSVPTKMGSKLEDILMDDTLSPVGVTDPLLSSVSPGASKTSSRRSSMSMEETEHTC
GPR151 conf act: human GPR151 activation, confirmation screen. shares compounds with GPR151 activ. GPR151 PathHunter beta-arrestin cells, luminescence, 90 min; % of EA-reagent control over plate median. activation, % at 11.2 µM. 6,700 tested, under 10 active;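 active means mean percent activation across replicates above the confirmation screen cutoff of 4.91%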
GPR119 ag: counter-screen for GPR151 activators: effect on human GPR119; GPR119 PathHunter beta-arrestin cells, luminescence, 90 min; 0 = compound-well median, 100 = enzyme-acceptor control; activation, % at 11.2 µM; shares compounds with GPR151 activ; 6,700 compounds, 0.3% hits;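 active means mean percent activation in the counterscreen above 29.09%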;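 further: counterscreen on off-target GPR119 to flag nonselective hits from the GPR151 activator screen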
* hit, by the source's call; x = no result given; ! = a repeat was not active. The list is not random: actives were taken first. Their share in the collection is about 3.4%.

SMILES	GPR151 activ	FBW7 activator	TEAD-YAP inh	MITF primary	GPR151 conf act	GPR119 ag
O=C1C(Cl)=C(NCCO)C(=O)N1c1ccc(Cl)cc1	5.1*	0.5	14.1	25.2	0.0	4.4
FC(F)(F)c1ccc(Cn2cnc3c(NCc4cccc(C(F)(F)F)c4)nc(Nc4ccc(-n5ccnc5)cc4)nc32)cc1	-0.9	-0.1	-2.4	-0.7	x	x
COCCCNc1nc2nonc2nc1N1CCC(c2ccncc2)CC1	0.8	-0.2	4.6	-5.1	x	x
O=C(c1ccc(S(=O)(=O)c2cccc(Cl)c2)c([N+](=O)[O-])c1)N1CCN(c2ccc(F)cc2)CC1	1.2	0.0	1.4	7.8	x	x
COc1ccc(C(=O)N2CCN(Cc3c[nH]c4ccccc34)CC2)cc1OC	0.6	0.0	8.7	17.4	x	x
COc1ccc(S(=O)(=O)N(CCc2ccccc2)CC(=O)Nc2cc(C)cc(C)c2)cc1	0.7	0.1	-0.8	-18.2	x	x
C=CCSc1nc2c(c(=O)[nH]1)C(c1ccc(C)o1)C1=C(CCCC1=O)N2 (configuration not stated)	6.3*	0.0	2.5	13.5	-0.5	-5.7
O=C(CNC(=O)c1cccc(F)c1)N/N=C/c1cc(I)ccc1O	5.0*	-0.3	12.4	7.9	-0.4	2.6
COCCNC(=O)c1oc2c(c1C)-c1[nH]ncc1CC2	0.3	-0.1	0.4	-12.2	x	x
COc1ccc(/C=C2\C=C(c3ccccc3)N(c3ccc(-c4ccccc4)cc3)C2=O)cc1	7.0*	0.1	7.9	6.5	1.2	5.6
O=C(NNC(=O)c1ccccc1Br)c1ccc(Cl)cc1	1.0	0.0	-13.5	-5.3	x	x
O=C(c1ccccc1)N1CCN(CC2CC3C=CC2C3)CC1 (configuration not stated)	0.4	0.0	-2.5	24.0	x	x
CCOC(=O)c1[nH]c(C)c(C(=O)Nc2cccc(OC)c2)c1C	1.0	0.0	-2.5	14.5	x	x
Cc1ccc(S(=O)(=O)c2ccc(Cl)cc2)cc1S(=O)(=O)N1CCCCC1	1.0	-0.1	17.6	-1.7	x	x
CC(=O)c1cccc(NC(=O)CC2S\C(=N/N=C/C=C/c3ccccc3)NC2=O)c1 (configuration not stated)	9.3*	-0.2	-2.4	8.4	1.9	11.8
COc1cccc(C(=O)Nc2nc3c(SC)cccc3s2)c1OC	1.2	-0.1	-9.6	10.1	x	x
COc1ccc(CC(=O)NNC(=O)c2ccc(Cl)cc2)cc1OC	5.3*	0.0	4.5	16.0	-0.4	11.2
N#Cc1cccc(C(=O)NC2CCCC2)c1	5.2*	0.5	9.9	-3.4	2.6	4.5
CCCCN(C)S(=O)(=O)c1ccc2[nH]c(=O)ccc2c1	0.3	-0.1	0.9	2.8	x	x
COc1ccc(CNCCN2CCOCC2)cc1	-0.6	-0.1	-5.3	-4.7	x	x
Cc1cc(SCc2ccccc2C)n2nc(C)nc2n1	-0.3	0.2	8.2	4.1	x	x
COc1ccc(C2CC(=O)C3=C(C2)NC(C)=C(C(=O)OC(C)C)C3c2ccc(SC)cc2)cc1OC (configuration not stated)	0.3	-0.1	13.5	-0.6	x	x
O=C1NC(=S)N/C1=C/c1ccc(C(F)(F)F)cc1	-1.4	0.4	-23.4	1.6	x	x
O=C(NOC(=O)c1ccccc1Br)c1ccc(Cl)cc1	8.0*	-0.1	7.9	-9.6	-0.3	6.1
CCCOc1ccc(/C=C(/C#N)C(=O)Nc2ccc(O)cc2)cc1OC	-0.2	-0.1	-0.3	16.3	x	x
SMILES	GPR151 activ	FBW7 activator	TEAD-YAP inh	MITF primary	GPR151 conf act	GPR119 ag
CCN(CC(=O)NC(C)C)C(=O)C(CCSC)NC(=O)c1cccc(C)c1 (configuration not stated)	6.3*	-0.1	3.0	-9.0	0.8	-1.5
COc1ccc(/C=N/N(CCO)C2=NS(=O)(=O)c3ccccc32)cc1	-0.9	0.1	10.9	19.3	x	x
CCCCN(/C=N/S(=O)(=O)c1ccccc1)CCCC	10.6*	0.4	2.8	47.9	0.2	2.2
Cc1ccc(N(CC(O)Cn2nc(C)cc2C)S(=O)(=O)c2ccc([N+](=O)[O-])cc2)cc1 (configuration not stated)	4.9*	-0.2	-10.2	1.3	0.5	1.8
COc1ccc(C2(C(=O)NC(C)c3nc(-c4cccnc4)n[nH]3)CCCCC2)cc1 (configuration not stated)	0.0	-0.1	0.9	1.4	x	x
C=CCOc1ccccc1C(c1c(C)[nH][nH]c1=O)c1c(C)[nH][nH]c1=O	9.5*	-1.1	4.7	7.3	0.4	-7.6
CCc1cccc(CC)c1NC(=O)C1CC(=O)N(c2ccc(F)cc2)C1 (configuration not stated)	0.7	0.1	9.6	11.8	x	x
Cc1cc(=O)nc2c3ccccc3n(C(C)C(=O)Nc3ccc4c(c3)OCCO4)n12 (configuration not stated)	1.1	0.0	-7.7	-5.1	x	x
CC(C)CNc1ncnc2ccccc12	2.2	0.0	11.6	-10.8	x	x
O=C(O)c1cn(NC(=O)C2CCNCC2)c(=O)c2ccccc12	-1.4	-0.1	7.3	1.0	x	x
COc1cccc(C=Nc2ccc(C)c(F)c2)c1O	5.8*	0.5	7.5	-2.2	0.0	10.6
O=C(O)CCC(=O)c1ccc(Cc2ccccc2)cc1	5.3*	0.3	5.4	4.0	1.3	2.9
CCN(CC)C(=O)c1sc(N)c(C(=O)OC(C)C)c1C	16.1*	0.0	0.1	11.7	-0.2	2.7
COc1ccc(CNc2nc3ccccc3n2CCN2CCOCC2)cc1OC	10.0*	0.0	-4.3	6.5	-0.2	3.9
COc1ccccc1C(NC(=O)c1nccc2ccccc12)c1nccn1C (configuration not stated)	6.4*	-0.3	-1.7	6.6	-0.2	-1.0
COc1ccc(CNCc2ccc3ccccc3c2)cc1OC	5.1*	-0.1	4.3	34.4	0.7	0.6
Cc1ccc(Sc2cc(C(=O)NCc3ccc(Cl)cc3)c3ccccc3n2)cc1	-1.7	1.1	-1.0	12.5	x	x
Nc1ncc(Br)cc1S(=O)(=O)N(CCc1ccccc1)Cc1ccccc1	9.3*	0.0	-5.3	1.1	0.7	1.0
COc1ccc(S(=O)(=O)Nc2cccc(Br)c2)cc1C	13.5*	0.0	2.4	-1.0	1.3	1.0
O=C(O)CN=C(NS(=O)(=O)c1ccccc1)c1ccccc1	4.9*!	0.2	14.4	-2.0	0.5	13.1
Cc1cccc(Nc2nc(N3CCCC3)nc(N3CCCC3)n2)c1	5.6*	0.0	1.3	4.0	1.4	4.1
COCCCNC(=O)c1noc2c1COc1ccccc1-2	-2.3	-0.1	-61.0	1.6	x	x
COC1CC2CCC(C)C(O)(O2)C(=O)C(=O)N2CCCCC2C(=O)OC(C(C)CC2CCC(O)C(OC)C2)CC(=O)C(C)/C=C(\C)C(O)C(OC)C(=O)C(C)CC(C)/C=C/C=C/C=C/1C (configuration not stated)	0.6	-0.1	-9.2	-9.5	x	x

Screens as filed in PubChem BioAssay.
